Experimental data: ChEMBL document CHEMBL3988442, “University of Dundee, Small-Polar-MMV Screening Library” (2021)
Out of some 48,000 compounds screened, about 13,000 (27%) showed an effect of 50% or more. The list shows a part of the results.

test system: Wolbachia pipientis; experiment: Anti-Wolbachia Cell-Based Screen; type: functional; parameters: scale not given: in the data most compounds retested in dose-response had high values; settings: 5 µM

Structure (SMILES)	Percent Effect
O=C(CS(=O)(=O)Cc1nnnn1C1CC1)NCC1CC1	-6.472%
CN(Cc1ccc(F)cc1)CC1(O)CCN(C(=O)c2ccccc2)C1 (centres undefined)	-10.29%
O=C(NCCNc1cnccn1)N1CCCC(N2CCCC2)C1 (centres undefined)	106%
CNc1ncccc1CN1CCC1c1cc(N)nc(C)n1 (centres undefined)	93.93%
Cc1cc(C)n(CC(C)NCc2nncn2C2CCCCC2)n1 (centres undefined)	-18.85%
Cc1nn(C)c(C)c1CN(C)c1nc(C2CC2)nc2c(C)nn(C)c12	9.92%
O=C(c1ccc2c(c1)OCO2)N1CCCSCC1CN1CCCC1 (centres undefined)	1.32%
CNc1cc(CNC(=O)c2ccnc(OC)c2)nc(-c2ccncc2)n1	103.5%
CC(=O)Nc1nc(C2CCN(C(=O)c3cncs3)CC2)cs1	107.2%
COc1cc(NC(=O)c2ccccc2F)c(C(=O)N(C)C)cc1OC	-7.835%
COCCC(=O)N1CCC2(CC1)CC(c1ccccc1)CN(C1CC1)C2 (centres undefined)	-1.605%
CCC(C(=O)NCCc1ccn(-c2ccccc2)n1)N1CCCC1=O (centres undefined)	2.511%
CCn1ccnc1C1CCN(Cc2cccc(Cl)c2)CC1	9.663%
Cn1ccc(CN2CCCN(c3nccs3)CC2)cc1=O	11.25%
Cc1cc(C(=O)NCc2ccnc(N(C)C)c2)c(C)o1	4.439%
c1cncc(-c2ccnn2CN2CCC3(CC2)OCCO3)c1	-11.32%
Cc1ccc2nc(CNCCCOc3ccccc3)cc(O)c2c1 [UCSF924]	-20.67%
N#CC1(NC(=O)CN2CCc3c(ncn3C3CC3)C2)CCCC1	-4.395%
COc1ccc(CN2CCC3(CC2)C(C(=O)O)CC(=O)N3C)cc1Cl (centres undefined)	2.306%
CC(C)Oc1ccccc1C(=O)NCCc1nncn1C	-7.55%
Cc1ccc(-c2cn3c(n2)CO[C@@H](CNCc2cnn(C)c2)C3)cc1	12.36%
Cc1cc(CN(C)C(=O)c2cccc(CCC(C)(C)O)c2)no1	3.557%

Structure (SMILES)	Percent Effect
C=C(C)CN(CC)C(=O)CN1CCCC1C(=O)N(C)C (centres undefined)	1.656%
Cc1ccc2c(c1)[C@@H](CC(=O)N1CCN(C)CC1)CCO2	86.47%
CC(C)N(C)C(=O)CN1CCCC(c2ccc(C(=O)O)cc2)C1 (centres undefined)	0.2821%
O=C(c1c[nH]c2ncccc12)N(Cc1ccco1)C1CCCC1	4.323%
CC(C)CNC(=O)Cn1cc(C(N)=O)c(-c2ccccc2)n1	7.305%
O[C@@H]1C[C@@H](c2nc(-c3cccnc3)no2)N(C2CCOCC2)C1	9.041%
O=C(O)C(F)(F)F.O=C([C@@H]1COC[C@H]2CN(c3ccncn3)C[C@H]21)N1CCCCO1	-6.047%
CCC1CN(CC(=O)N2CCC2)CCN1CCOC (centres undefined)	4.498%
CC(C(=O)N1CCCN(c2ccc(C#N)cc2)CC1)n1cccn1 (centres undefined)	143.8%
O=C(CCn1ccccc1=O)Nc1ccc(F)c(Cl)c1	4.502%
CCCC1CN(CC(C)C)C(=O)c2cccnc2O1 (centres undefined)	72.42%
Cc1cn2c(CN(C)C(=O)c3cccnc3O)c(C)nc2s1	1.222%
CN(C)c1cc(C(=O)N2CCN(S(C)(=O)=O)CC2)ccn1	-8.698%
COc1ncc(-c2nccn2-c2ccccc2CN2CCOCC2)cn1	4.794%
Cc1cnn(C2CN(Cc3nc(-c4cccnc4)no3)C2)c1	94.26%
Cc1noc2ncc(C(=O)N3CCCC(n4cccn4)C3)cc12 (centres undefined)	-8.644%
Cc1nnc2ccc(C(=O)N3CCSC(C)(C)C3)cn12	-5.569%
Nc1ncncc1-c1noc([C@@H]2CCCN2CCCc2ccccc2)n1	5.428%
O=S(=O)(CC1CC1)c1ncc(CN2CCSCC2)n1CC1CCCO1 (centres undefined)	-0.6342%
CC1N(c2cnn(C)c2)C(=O)COC12CCN(c1ccccn1)CC2.O=C(O)C(F)(F)F (centres undefined)	138.6%
CCS(=O)(=O)N1CC(c2nc(-c3ccsc3)no2)C1	-8.132%
Cc1ccc(CNC(=O)CN2CCN(CCO)CC2)s1	0.0165%

Structure (SMILES)	Percent Effect
O=S(=O)(c1cccnc1)N1C[C@@H]2CC[C@H](C1)N(Cc1ccccn1)C2	0.4176%
Cn1cccc1C(=O)N1CC2(CCN(C(=O)c3cccnc3)C2)C1.O=C(O)C(F)(F)F	98.8%
O=C(CCn1ncc2ccccc21)N1CCCC(Cc2cccnc2)C1 (centres undefined)	101.6%
Cc1cc(C(=O)NCC(O)c2ccc(Cl)s2)c(C)o1 (centres undefined)	-36.26%
CN(Cc1ccccn1)C(=O)CNC(=O)N1CCc2ccccc2C1	97.17%
CCCNC(=O)CN1CCOC(c2ccc(Br)cc2)C1 (centres undefined)	-1.206%
Cc1noc([C@@H](C)NCc2ccc(F)cc2)c1C(=O)O.Cl	-4.042%
COC(=O)c1cccn1C1CCN(C(=O)c2cc(F)ccc2C)CC1	95.76%
CC(C)n1cnnc1CN(C)Cc1ccc(CO)o1	-7.369%
CCn1cc(C#N)c(=O)c2cc(Br)ccc21	-20.97%
CC(NCCc1nccn1Cc1ccccc1)c1cccs1 (centres undefined)	7.205%
CCC1=N[C@@]2(CC[C@@H]3CN(C(=O)NC(C)C)C[C@@H]32)C(=O)N1C	-5.226%
Cn1ccc2c(-c3ccc(NC4CC4)nn3)ccnc21	-7.533%
CCc1ccc(CN2C[C@@H](C(=O)O)[C@H](c3ccccc3OC)C2)o1	-18.6%
CC(=O)N1CCOC2(CCN(C(=O)C3CC3)CC2)C1	104.2%
Cc1cc2c(cc1C(=O)N1CC[C@H](CO)[C@@H](O)C1)OCCO2	-2.803%
COC(=O)N1CCC(NC2CCSCC2)C1 (centres undefined)	-0.02013%
Cc1ccc(C(=O)N(C)CCOc2ccccc2F)c(=O)[nH]1	95.48%
Cc1cc2cc(CNC(=O)c3cnn4c3OCCC4)ccc2[nH]1	3.624%
Cn1ccnc1CN1CCC2(CC1)COCCN(c1ncccn1)C2	118.1%
Fc1ccc(-c2cc(NCCC3CCOC3)n3nccc3n2)cc1 (centres undefined)	40.16%
CCS(=O)(=O)N1C[C@H]2CN(Cc3cccnc3)C(=O)[C@H]2C1.O=C(O)C(F)(F)F	-7.035%

Structure (SMILES)	Percent Effect
CC(C)c1cccc(S(=O)(=O)NCCCN2CCC(O)CC2)c1	-12.32%
O=C(NC1CC1)c1cc(NC(=O)N2CCSCC2)ccc1Cl	-25.35%
CCCC(O)CN1CCC(=O)N(CC)Cc2cc3c(cc21)OCO3 (centres undefined)	85.4%
O=C(O)C(F)(F)F.O=C(O)c1c(-c2ccoc2)ncc2c1CCN(C1CCOC1)C2 (centres undefined)	-27.15%
COc1c(CNCC(c2cccc(F)c2)N(C)C)c(C(C)C)nn1C (centres undefined)	10%
NC(=O)Cn1c(SCc2noc(-c3ccsc3)n2)nnc1C1CC1	7.901%
O=C(c1cccc2c1OCCO2)N1CCCC1Cn1cccn1 (centres undefined)	5.303%
CC[C@@H](c1ccccc1)n1c(CN)n[nH]c1=O	112.8%
O=C(C1CCCN1c1ncnc2ccsc12)N1CCSCC1 (centres undefined)	-9.281%
CSCC(C)C(=O)NCc1c(C)nc2cc(=O)[nH]n2c1C (centres undefined)	-19.78%
CS(=O)(=O)NCc1cc2n(n1)CCCN(Cc1cccc(C#N)c1)C2	3.455%
CC(C)OCc1ncn2c1CN(Cc1ccoc1)CCC2.O=C(O)C(F)(F)F	-8.556%
CNS(=O)(=O)c1ccc(C(=O)N2CCCCC2c2ccc(C)cc2)o1 (centres undefined)	124%
CCC(CO)N(Cc1ccccn1)C(=O)c1ccc2c(c1)CCO2 (centres undefined)	6.403%
Cc1cnn(CCC(=O)N2CCCN(c3ccccc3C#N)CC2)c1	106.5%
CCOc1ccc(CCCC(=O)N2CC[C@H](NC(C)=O)C2)cc1C	116.5%
CCc1c(C)nc(C)nc1N1C[C@@H](CN(C)CCN(C)C)[C@@H](CO)C1	17.56%
CCn1cnnc1CN(C)Cc1c[nH]nc1-c1ccc(F)cc1	6.499%
CC(=O)N1CC2(CCN(C(=O)CO)CC2)c2cc(C)ccc21	-15.84%
Cc1nc(C)c(CN2CCC(N(C)Cc3noc(C4CC4)n3)C2)s1 (centres undefined)	84.99%
CC(=O)c1cccc(NS(=O)(=O)c2cc(C)c(C(=O)O)s2)c1	6.094%
CN(C)S(=O)(=O)N1CC[C@]2(C[C@H](Oc3ncccc3F)CO2)C1.O=C(O)C(F)(F)F	-14.15%

Structure (SMILES)	Percent Effect
CN(Cc1cc(-c2ccccc2)no1)Cc1nccn1C	8.065%
O=C(c1cc[nH]n1)N1CCC(Nc2cccnn2)CC1	4.355%
CC(C1CCN(Cc2c(Cl)cncc2Cl)CC1)N1CCN(C)CC1 (centres undefined)	-10.06%
CC(NC(=O)OC(C)(C)C)c1nnc(S(=O)(=O)Cc2ccccc2Cl)o1 (centres undefined)	135.1%
O=C(O)C(F)(F)F.O=C1CC2(CNCCN(C(=O)Nc3ccccc3)C2)CN1 (centres undefined)	-25.05%
Cc1cccc(C2(O)CCN(C(=O)c3ccccn3)CC2)c1C	8.443%
CC(O)(CCc1ccccc1)CNC(=O)c1cccs1 (centres undefined)	-8.464%
CN(Cc1cnc(N)nc1)C(=O)C1CCN(C(=O)C2CCCC2)CC1	-2.189%
CC1(NC(=O)Cc2csc(C(C)(C)C)n2)CCS(=O)(=O)C1 (centres undefined)	-4.538%
COCC1c2c(cnn2CC2CC2)CCN1Cc1nccs1.O=C(O)C(F)(F)F.O=C(O)C(F)(F)F (centres undefined)	-17.24%
COCCn1cnnc1Cn1ccnc1-c1ccccc1C	-14.43%
CN1CCC(c2cccc(NCc3ccncc3)n2)CC1	80.62%
Cc1cc(C)n(CC2CCCN2CC(=O)NC2CCOCC2)n1 (centres undefined)	-0.8879%
CN1CCN(C(=O)NCCc2ccc(F)cc2)[C@H]2CS(=O)(=O)C[C@H]21	8.781%
COCCNCc1cc2c(C)cc(C)cc2n2c(=O)n(C)nc12	88.13%
COc1c(CNCCC(=O)Nc2cccc(C)n2)c(C)nn1C	6.6%
CN(C)CCNC(=O)c1ccc2c(-c3nccs3)noc2c1	-16.02%
O=C1NC(c2ccccc2)=N[C@@]12CC[C@@H]1CN(Cc3ccoc3)C[C@@H]12	-8.675%
Cc1ccc(CN(C)C(=O)CNC(C)(C)c2noc(C(C)(C)C)n2)o1	94%
O=C([C@@H]1CCCO1)N1CCOCC2(CCN(Cc3cccnc3)C2)C1 (some centres undefined)	95.11%
Cc1[nH]ncc1C(=O)N1CCCC(c2cc(C(F)(F)F)[nH]n2)C1 (centres undefined)	-5.603%
